# Values joined by “and” are separate entries in the source; they are usually repeats but may differ in a detail not shown here. Equal entries are not always repeated. The whole screen tested about 340,000 compounds, of which about 1,000 (0.29%) were called active. A selection follows. Potency and affinity values are given separately. Values without a mark were called inactive. Cut-off read from the data, not from the text of the source: inconclusive = inhibition above about 27% without an active follow-up result; inactive = below that.
# Experiment: NS1A inhibition, H1N1 influenza, cell based functional assay (AID 504329)
# Details: percent inhibition, at 12.5 µM, hits give high values
row,SMILES,inhibition
1,Cc1ccc(C2/C(=C(\O)c3c(C)nc4ccccn34)C(=O)C(=O)N2CCN(C)C)o1 (stereo not drawn),-13.9%
2,COc1ccc(NC(=O)COC(=O)CCCOc2ccc(Cl)cc2Cl)cc1Cl,-5.19%
3,Cc1[nH]nc2c1C(c1cnn(C)c1)C(C#N)=C(N)O2 (stereo not drawn),-1.46%
4,Cc1ccc(NS(=O)(=O)c2cc([N+](=O)[O-])ccc2NNC(=S)Nc2cc(C)ccc2C)c(C)c1,21.2%
5,COc1ccc(NC(=S)NNc2ccc([N+](=O)[O-])cc2S(=O)(=O)Nc2ccc(C)cc2C)cc1,17.3%
6,Cc1cc(C)nc(NC(=NCc2ccc3c(c2)OCO3)NC(=O)Nc2ccccc2)n1,12.4%
7,O=S(=O)(NC1CCC(NS(=O)(=O)c2c(F)cccc2F)CC1)c1ccc2c(c1)OCCO2 (stereo not drawn),6.49%
8,Nc1nc(N)c(N=Nc2ccc(C(=O)O)cc2)c(N)n1,17.8%
9,O=C(O)c1ccc(N/N=C/c2ccnc3ccccc23)cc1,12.7%
10,CC(=NCCN1CCOCC1)c1c(O)n(-c2ccccc2C)c(=O)[nH]c1=O,5.2%
11,COc1cc(Nc2ccc(S(=O)(=O)N3CCN(C)CC3)cc2[N+](=O)[O-])cc(OC)c1,18.2%
12,COc1ccc(Nc2ccc(S(=O)(=O)N3CCCCC3)cc2[N+](=O)[O-])cc1Cl,21%
13,COc1ccc(Nc2ccc(S(=O)(=O)N3CCCCC3)cc2[N+](=O)[O-])cc1,21%
14,COc1ccccc1Nc1ccc(S(=O)(=O)N2CCCCC2)cc1[N+](=O)[O-],22.4%
15,CSCCC(NS(=O)(=O)c1cccc(C(F)(F)F)c1)C(=O)N(C)Cc1ccc2c(c1)OCCO2 (stereo not drawn),-15.2%
16,C/C(=N\Nc1ccccc1)c1c(O)n(-c2ccccc2)c(=O)[nH]c1=O,-15.4%
17,N#C/C(=C\c1ccc([N+](=O)[O-])cc1)c1nc(C2CC2)cs1,-3.47%
18,N#C/C(=C/c1ccccc1[N+](=O)[O-])c1nc(C2CC2)cs1,16.5%
19,CN(CC(=O)NC(=O)NC1CCCCC1)c1ccccc1,-19.7%
20,CCCc1nnc(SCC(=O)Nc2cc(C)on2)n1CCOC,-2.31%

row,SMILES,inhibition
1,O=C(O)c1cc(S(=O)(=O)N2CCCCC2)sc1Cl,0.17%
2,Nc1[nH]n(-c2ccccc2)c(=O)c1N=Nc1ccc2c(c1)OCO2,-20.9%
3,Cc1[nH]n(-c2ccccc2)c(=O)c1N=Nc1c(Cl)cccc1Cl,-0.23%
4,Cc1[nH]n(-c2ccccc2)c(=O)c1N=Nc1ccc(Cl)cc1,1.98%
5,Nc1[nH]n(-c2ccccc2)c(=O)c1N=Nc1ccccc1,20.9%
6,Cc1[nH]n(-c2ccccc2)c(=O)c1N=Nc1ccc2c(c1)OCO2,1.81%
7,Cc1ccc(N=Nc2c(C)[nH]n(-c3ccccc3)c2=O)cc1Br,2.46%
8,Cc1[nH]n(-c2ccccc2)c(=O)c1N=Nc1ccccc1O,27.8%
9,Cc1[nH]n(-c2ccccc2)c(=O)c1N=Nc1ccccc1,-4.27%
10,Cc1noc(C)c1CSc1nnc2scc(-c3ccccc3)n12,0.06%
11,Cc1ccc(S(=O)(=O)NCCNC(=O)C2CCCNC2=O)cc1 (stereo not drawn),-2.4%
12,NNC(=O)COc1cccc(C(F)(F)F)c1,-3.83%
13,CC(C)CC(=O)C(=O)O,1.46% and 3.24%
14,O=C(COC(=O)c1cccc(-n2cnnn2)c1)c1ccc(F)cc1,-2.74%
15,Cc1ccccc1-c1cccc([C@@H]2C[C@H]3[C@H](CON3C)CN2S(=O)(=O)c2ccccc2C)c1,-6.53%
16,Cc1ccc(S(=O)(=O)N2CCOCC2)cc1NC(=O)CNCc1ccccc1Cl,-1.72%
17,O=C(CNCc1ccncc1)Nc1cc(S(=O)(=O)N2CCCCC2)ccc1Cl,-4.7%
18,Cc1ccc(S(=O)(=O)N2CCOCC2)cc1NC(=O)CSc1ccccn1,-3.06%
19,COc1ccccc1CNCC(=O)Nc1cc(S(=O)(=O)N2CCCCCC2)ccc1Cl,2.82%
20,CS(=O)(=O)c1ccc(-c2cccc(NC(=O)COc3ccc(Cl)cc3)c2)nn1,7.16%

row,SMILES,inhibition
1,Fc1ccc(Oc2nccc(-c3ccc(Cl)cc3)n2)cc1,-2.98%
2,CCN(C[C@H]1N[C@@](CC)(C(=O)OC)[C@H]2C(=O)N(Cc3ccccc3)C(=O)[C@@H]12)C(=O)C1CCCCC1,-2.32%
3,O=C(NNC(=O)c1ccccc1Br)c1ccc2nc[nH]c2c1,22.1%
4,CCOC(=O)C1(CC)NC(c2ccc(N(C)C)cc2)C2C(=O)N(C)C(=O)C21 (stereo not drawn),9.29%
5,CCOc1ccc2c(c1)-c1c(ssc1=S)C(C)(C)N2C(=O)c1ccco1,1.84%
6,COc1ccc2c(c1)-c1c(ssc1=S)C(C)(C)N2S(=O)(=O)c1ccc(C)cc1,17.8%
7,CCN(CC(=O)Nc1c(F)cccc1F)C(=O)CSc1ccccc1,-8.64%
8,COc1ccc(/C=N/Nc2cc(N3CCOCC3)ncn2)c(OC)c1,-0.39%
9,COc1cccc(/C=N/Nc2cc(Cl)nc(C)n2)c1O,-12.7%
10,Oc1ccccc1/C=N/Nc1ccnc(SCc2ccccc2)n1,-3.79%
11,COc1cccc(/C=N/Nc2c(Cl)cncc2Cl)c1O,1.36%
12,COc1ccc(/C=N/Nc2cc(OC)ncn2)cc1,3.33%
13,Oc1ccccc1/C=N/Nc1cccc2cccnc12,-0.48%
14,Clc1ccccc1/C=N/Nc1cc(N2CCOCC2)ncn1,17.6%
15,COc1cc(N/N=C/c2ccc(N(C)C)cc2)ncn1,-5.63%
16,CCN(C(=O)COC(=O)Cc1c[nH]c2ccccc12)C1CCS(=O)(=O)C1 (stereo not drawn),2.01%
17,Cc1ccc(NC(=O)CSc2nc3ccccc3c(=O)[nH]2)cc1[N+](=O)[O-],5.04%
18,COc1ccccc1NC(=O)NNC(=O)CCc1ccccc1,-10.3%

# From PubChem BioAssay AID504329 (Southern Research Specialized Biocontainment Screening …, 2011)
